Source: PubChem
IDE cell activ: human IDE activators in live cells, primary screen, fluorescence polarization, HEK cells, FAbeta-B substrate; Insulin-degrading enzyme (Homo sapiens), P14735; FAbeta-B cleavage; 0% vehicle, 100% cell-free pure enzyme wells; activation, % at 5.96 µM; 0.073% of 340,000 active; AID 493087, 2011;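 active means activation above the mean of all tested compounds plus 3 SD, set per screening campaign, cut at about 17% in these data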
Target sequence (P14735 whole entry, looked up): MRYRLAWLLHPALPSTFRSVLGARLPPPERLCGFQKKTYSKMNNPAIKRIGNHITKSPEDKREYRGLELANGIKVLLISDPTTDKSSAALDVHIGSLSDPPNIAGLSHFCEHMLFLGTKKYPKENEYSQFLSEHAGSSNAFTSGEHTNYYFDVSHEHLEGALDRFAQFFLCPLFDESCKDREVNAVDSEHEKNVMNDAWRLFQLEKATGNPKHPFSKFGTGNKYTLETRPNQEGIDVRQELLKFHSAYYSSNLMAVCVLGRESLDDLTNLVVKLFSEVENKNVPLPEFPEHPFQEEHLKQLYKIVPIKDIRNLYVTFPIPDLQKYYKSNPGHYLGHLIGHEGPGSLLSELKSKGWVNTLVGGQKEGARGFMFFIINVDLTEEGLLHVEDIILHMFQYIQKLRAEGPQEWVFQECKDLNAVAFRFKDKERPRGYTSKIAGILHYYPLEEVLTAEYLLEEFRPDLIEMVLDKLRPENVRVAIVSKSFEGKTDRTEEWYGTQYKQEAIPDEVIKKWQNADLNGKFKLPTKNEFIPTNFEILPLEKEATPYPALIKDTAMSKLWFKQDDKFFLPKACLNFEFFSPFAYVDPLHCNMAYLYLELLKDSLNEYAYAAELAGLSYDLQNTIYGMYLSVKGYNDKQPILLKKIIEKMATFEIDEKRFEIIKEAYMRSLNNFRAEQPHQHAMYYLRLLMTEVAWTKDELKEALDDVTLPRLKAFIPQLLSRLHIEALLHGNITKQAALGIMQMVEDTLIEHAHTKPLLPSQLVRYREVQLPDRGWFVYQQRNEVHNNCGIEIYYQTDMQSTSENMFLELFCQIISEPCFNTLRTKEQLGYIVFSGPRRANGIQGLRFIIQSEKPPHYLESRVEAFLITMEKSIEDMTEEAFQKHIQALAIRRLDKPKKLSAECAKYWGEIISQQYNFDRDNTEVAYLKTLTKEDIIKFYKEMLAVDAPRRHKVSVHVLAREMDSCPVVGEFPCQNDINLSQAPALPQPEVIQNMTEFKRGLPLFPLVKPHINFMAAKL
PfM18AAP inh: PfM18AAP inhibitors, malaria aminopeptidase, primary screen, biochemical, QFRET, recombinant enzyme | M18 aspartyl aminopeptidase (Plasmodium falciparum 3D7) | H-Glu-NHMec fluorogenic cleavage | inhibition, % at 7.35 µM | AID 1822, 2009 | 1.2% of 290,000 active;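 active means inhibition above the campaign mean inhibition over all tested compounds plus 3 SD, cut at about 28% in these data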;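 further: 0% = plate median of test compound wells and 100% = 2 mM ZnCl2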
ALR inh: inhibitors of human ALR sulfhydryl oxidase, primary screen, biochemical, H2O2 detection, HRP-luminol luminescence, single point; FAD-linked sulfhydryl oxidase ALR (Homo sapiens), P55789; purified ALR, DTT oxidation; inhibition, % (no concentration beside the values); 3.8% of 290,000 active; AID 485317, 2010;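 active means mean replicate inhibition above about 79%, with every replicate also reaching it, limit read from the data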
PolyA inhibitor: polyadenylation inhibitors in yeast reporter cells, primary screen, luminescence, S. cerevisiae; S. cerevisiae SKY197-pL101 polyadenylation reporter, beta-gal luminescence; efflux-impaired pdr1/pdr3 knockout yeast; score 100 = 6 SD above DMSO; activity score, % at 12 µM; 0.02% of 300,000 active; AID 1875, 2009;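 active means lowest replicate activity score at least 50, where 100 means six control SD above control mean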;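 further: yeast exposed to compound for 9 h at 30 °C; higher score means more reporter readthrough which indicates perturbed polyadenylation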
CaV13 ICDI inh: Primary screen for inhibitors of IQ motif and Ca2+-dependent inactivation inhibitor domain binding in CACNA1D, Förster resonance energy transfer in living cells, …. HEK cells, CFP/YFP FRET ICDI-IQ, plate reader, 10 min; percent FRET-ratio fall versus neutral wells. inhibition, % at 12.3 µM. 0.098% of 340,000 active;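 active means mean replicate inhibition of at least 30% and at least 1% of replicates passing that level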;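 further: 0% = median of the neutral control wells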
IDE inh: human IDE inhibitors in live cells, primary screen, fluorescence polarization, HEK cells, FAbetaB substrate; Insulin-degrading enzyme (Homo sapiens), P14735; FAbetaB cleavage; inhibition, % at 5.59 µM; 0.41% of 320,000 active;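 active means percent inhibition above the average of all tested compounds plus 3 SD, set per screening campaign, cut at about 16% in these data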;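 further: IDE supplied by intact live HEK cells; FP after avidin binding of uncleaved biotin substrate so inhibition keeps polarization high; 0% = DMSO wells and 100% = 60 µM reference IDE inhibitor Ii1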
Active calls of the source: *. An excerpt weighted towards active compounds, which were near 4.1% of everything screened.

CC1Cc2ccccc2N1CC(=O)Nc1ccc(S(=O)(=O)N(C)C)cc1 (stereo not drawn) was read as IDE cell activ 1, PfM18AAP inh -1, ALR inh -4, PolyA inhibitor 10, CaV13 ICDI inh 3 and IDE inh 1.
Screening O=C(NCCCN1CCOCC1)c1nn2c(C(F)(F)F)cc(-c3ccco3)nc2c1Cl returned IDE cell activ -2, PfM18AAP inh 4, ALR inh -4, PolyA inhibitor -6, CaV13 ICDI inh -5 and IDE inh 2.
Cc1sc2nc(CSC(C)C(=O)Nc3ccc(Cl)cn3)[nH]c(=O)c2c1C (stereo not drawn) was read as IDE cell activ 0, ALR inh 9, CaV13 ICDI inh -5 and IDE inh -3.
`O=C(CSc1ccncc1)Nc1ccc(S(=O)(=O)Nc2nccs2)cc1` gave IDE cell activ 6, PfM18AAP inh 3, ALR inh 99*, PolyA inhibitor 3, CaV13 ICDI inh 9 and IDE inh 4.
Screening CC1=C(C(=O)OCc2ccccc2)C(c2ccc(Br)cc2)NC(=O)N1CCCCCC(=O)O (stereo not drawn) returned IDE cell activ 38*, ALR inh -1, PolyA inhibitor inconclusive, CaV13 ICDI inh -7 and IDE inh -2.
Screening Cn1c2c(c(=O)n3ncnc13)CCCC2 returned IDE cell activ 2, PfM18AAP inh -10, ALR inh -16, PolyA inhibitor 0, CaV13 ICDI inh 0 and IDE inh 17*.
`O=C(O)CN1C(=O)/C(=C/c2ccsc2)SC1=S` gave PfM18AAP inh 29*, ALR inh 30, PolyA inhibitor 13, CaV13 ICDI inh -6 and IDE inh 2.
For Cc1ccc(NC(=O)CN(C)C(=O)C(Sc2ccccc2)c2ccccc2)cc1 (stereo not drawn) the results were IDE cell activ 0, ALR inh -1, CaV13 ICDI inh -2 and IDE inh -5.
Screening Cc1c(Cl)c(C(=O)NNC(=S)Nc2ccccc2)nn1C returned IDE cell activ 3, PfM18AAP inh 25, ALR inh 91*, PolyA inhibitor -6 and IDE inh 0.
For Cc1ccc(NCC(O)C(O)C(O)CO)c(N=Nc2ccccc2)c1C (stereo not drawn) the results were IDE cell activ 0, PfM18AAP inh 5, ALR inh 99*, PolyA inhibitor -14, CaV13 ICDI inh 1 and IDE inh -4.
For O=S(=O)(Cc1noc(-c2ccc(Cl)cc2)n1)Cc1ccco1 the results were PfM18AAP inh 15, ALR inh -4, PolyA inhibitor -4, CaV13 ICDI inh 1 and IDE inh 5.
`O=C(CSc1ncc(-c2ccc(F)cc2)[nH]1)Nc1cccc(O)c1` gave IDE cell activ -4, PfM18AAP inh 0, ALR inh 99*, PolyA inhibitor 5 and IDE inh 3.
For Cc1cc(Nc2ccc(N3CCC(C)CC3)cc2)n2ncnc2n1 the results were IDE cell activ 2, PfM18AAP inh 9, ALR inh 90*, PolyA inhibitor -2, CaV13 ICDI inh -10 and IDE inh -1.
`Cn1c(-c2ccccc2)cnc1NCc1cc2c(cc1[N+](=O)[O-])OCO2` gave IDE cell activ -5, PfM18AAP inh 2, ALR inh 98*, PolyA inhibitor 11, CaV13 ICDI inh -5 and IDE inh 2.
`CC(=O)c1c(CC(=O)O)[nH]n(-c2nc3ccccc3s2)c1=O` gave IDE cell activ -4, PfM18AAP inh -2, ALR inh 97*, PolyA inhibitor 2, CaV13 ICDI inh -8 and IDE inh 2.
For CCOC(=O)c1ccc(NC(=O)CSc2nnc(C)n2-c2ccccc2)cc1 the results were IDE cell activ 1, PfM18AAP inh -6, ALR inh -7, PolyA inhibitor -1 and IDE inh 4.
Screening CN(C)c1ccc(CNc2ccccn2)cc1 returned IDE cell activ 7, PfM18AAP inh 4, ALR inh 98*, PolyA inhibitor -2, CaV13 ICDI inh -2 and IDE inh -1.
Cc1occc1C(=O)NNC(=S)Nc1ccccc1 was read as IDE cell activ 7, PfM18AAP inh 15, ALR inh 38, PolyA inhibitor 13, CaV13 ICDI inh -7 and IDE inh -2.
For COc1ccc(NC(=O)CCNC(=O)N2CC(=O)Nc3ccccc32)cc1OC the results were CaV13 ICDI inh -11.
For CCOc1cc(NC(=S)Nc2ccc(Cl)cc2)c(OCC)cc1NC(C)=O the results were IDE cell activ 0, PfM18AAP inh 31*, ALR inh -13, PolyA inhibitor 7, CaV13 ICDI inh 5 and IDE inh -4.
For S=c1[nH]nc(COc2ccc(Cl)cc2)n1-c1ccc(Cl)cc1 the results were IDE cell activ 2, PfM18AAP inh -6, ALR inh 85*, PolyA inhibitor -26, CaV13 ICDI inh -1 and IDE inh 1.
For COC(=O)[C@]12C[C@H](CC(=O)NCc3cccc4ccccc34)C(=O)N(Cc3ccccc3)C1=C[C@H](C1CCCC1)O[C@@H]2C the results were CaV13 ICDI inh -8.
Screening COC(=O)CNC(c1ccccc1)c1cc(Br)ccc1N (stereo not drawn) returned IDE cell activ 1, PfM18AAP inh -15, ALR inh 99*, PolyA inhibitor -9, CaV13 ICDI inh -5 and IDE inh 5.
CC1Oc2ccccc2C=C1/C=N/Nc1ccc(C(=O)O)cc1 (stereo not drawn) was read as IDE cell activ 1, PfM18AAP inh -2, ALR inh 92*, PolyA inhibitor -17, CaV13 ICDI inh 3 and IDE inh 3.
C[C@@H](CSc1ccccc1)CN1CC[C@H](C(C)(C)C)CCC1=O was read as IDE cell activ 2, PfM18AAP inh -14, ALR inh -4, PolyA inhibitor 0, CaV13 ICDI inh -5 and IDE inh 5.
CC(=O)c1ccc(Nc2nc(C(C)N)cs2)cc1 (stereo not drawn) was read as CaV13 ICDI inh -4.
For O=C1CC(=O)N(c2ccccc2)N1c1ccccc1 the results were IDE cell activ 4, PfM18AAP inh 1, ALR inh 97*, PolyA inhibitor 24, CaV13 ICDI inh -5 and IDE inh 1.
`Cc1ccn2c(C(=O)N/N=C/c3ccc(Cl)cc3)c(C)nc2c1` gave IDE cell activ -2, PfM18AAP inh -10, PolyA inhibitor -4 and CaV13 ICDI inh -2.
